Bioassay records from PubChem BioAssay.
ELG1 genotoxic: genotoxicity induction in ELG1-luciferase HEK293T cells. Potency, µM (top dose mostly 46 µM), without a hit: at the highest dose activity change, positive = activation, most hits filed as activators. HEK293T ELG1-luciferase reporter, luminescence, 16 h. AID 504466. 330,000 tested, 1.3% active; further: % of control where 0% means no effect; nearly all actives have a fitted effect of over 60% in size
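ELG1-luciferase HEK293T cells, 2,000/well; compound pinned in; 16 hr, 37 °C, 5% CO2; ONE-Glo, 30 min RT; luminescence on CCD imager.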
NPC1 prom act: activators of NPC1 promoter; Potency, µM (top dose mostly 9.22 µM), for the others: at the top dose activation, actives largely listed as activators; Huh7 NPC1 promoter luciferase reporter, 24 h; 320,000 tested, 2.4% active; further: % of control where 0% means no effect; nearly all actives have a fitted effect of over 60% in size
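Huh7 cells stably carrying NPC1 promoter–luciferase, plated in Opti-MEM with 10% FBS for 2 h, were exposed to compound in DMSO for 24 h at 37 °C; luciferase reagent was added for 10 min and luminescence read.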
ELG1 DNA repair: inhibitors of ELG1-dependent DNA repair in HEK293T cells; Potency, µM (titrated, usually from 46.1 µM), for the others: top-dose activity change, negative = inhibition, most hits filed as inhibitors; HEK293T ELG1-luciferase reporter, luminescence, 16 h; DNA damage induced by 5-fluorouridine; 330,000 tested, 2.3% active; AID 504467; further: on the % scale 0 is the no-effect control and ±100 the full control effect; nearly all actives have a fitted effect of over 55% in size
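Cells (2,000 per well) received 5-fluorouridine plus test compound or DMSO and were incubated 16 hr at 37 °C, 5% CO2. Luciferase activity was read by luminescence 30 min after ONE-Glo addition; signal suppression marked inhibition of damage-induced ELG1 function.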
FLuc modulator: firefly luciferase modulation, counter-screen for miR-21 project; purified FLuc, Km substrates, luminescence inhibition; 360,000 tested, 6.9% active; Potency, µM (series often up to 57.5 µM), inactives show at the highest dose activity change, negative = inhibition, usual class: inhibitors;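 further: plate controls were vehicle for no effect and reference inhibitor for full effect; nearly all actives have a fitted effect of over 55% in size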
Target sequence (P08659 whole entry, looked up): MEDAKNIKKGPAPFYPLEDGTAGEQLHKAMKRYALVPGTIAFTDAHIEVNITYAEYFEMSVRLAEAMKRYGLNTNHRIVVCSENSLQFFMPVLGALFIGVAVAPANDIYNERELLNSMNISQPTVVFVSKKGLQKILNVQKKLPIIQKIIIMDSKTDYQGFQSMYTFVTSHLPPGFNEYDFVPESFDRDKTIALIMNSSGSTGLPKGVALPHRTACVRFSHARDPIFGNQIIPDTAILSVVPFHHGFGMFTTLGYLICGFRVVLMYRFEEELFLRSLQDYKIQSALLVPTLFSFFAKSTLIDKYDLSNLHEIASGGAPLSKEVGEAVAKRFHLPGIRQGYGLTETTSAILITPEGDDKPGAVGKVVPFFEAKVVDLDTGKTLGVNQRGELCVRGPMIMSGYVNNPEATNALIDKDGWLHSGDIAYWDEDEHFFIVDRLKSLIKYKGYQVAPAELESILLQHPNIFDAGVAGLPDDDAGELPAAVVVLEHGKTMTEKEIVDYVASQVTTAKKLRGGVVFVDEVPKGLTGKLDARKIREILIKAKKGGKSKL
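Biochemical qHTS of compounds, final roughly 60 µM downward over six points, against 10 nM purified firefly luciferase using Km concentrations of substrates (10 uM D-luciferin, 10 uM ATP) in Tris acetate pH 7.5 buffer; luminescence output.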
SMN2 splice up: SMN2 splice variant enhancement. AID 1458. HEK293 SMN2-luciferase splicing reporter, luminescence, 30-36 h. 210,000 tested, 2.8% active. Potency, µM (doses to about 46.1 µM), inactives show at the highest dose activity change, positive = activation, actives largely listed as activators; further: % of control where 0% means no effect; nearly all actives have a fitted effect of over 55% in size
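HEK293 cells carry an SMN2 […]–luciferase reporter in which exon 7 inclusion puts luciferase in frame. Cells were plated 10-12 h before compound addition, then incubated 30-36 h at 37C. ONE-Glo luminescence was read; sodium butyrate at 4.5 mM final served as control.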
Rab9 prom act: activates the Rab9 promoter | 320,000 tested, 2.8% active | Potency, µM (titrated, usually from 9.22 µM), for inactives: at the highest dose activation, negative = inhibition, hits mostly activators | Huh7 Rab9 promoter-luciferase reporter, luminescence, 24 h | AID 485297; further: % of control where 0% means no effect; nearly all actives have a fitted effect of over 60% in size
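Huh7 cells stably carrying Rab9 promoter–luciferase reporter, plated 1500 cells/well, compound added after 2 h and incubated 24 h at 37 °C; luciferase luminescence then read after 10 min with detection reagent.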
* = called active by the depositor; ? = inconclusive; . = no result given; [ ] = dose if it differs, or a comment. A selection: hits, their analogues and other compounds. The true share with any hit is near 9.2%. The call rests on the fitted dose curve; in most records, active means well fitted curve in the direction sought with a large enough effect; inconclusive means small, poorly fitted or top-dose-only effect, or another doubt; inactive means no such curve, though single readings can be large; an effect the other way counts as inactive or inconclusive. Potency means the concentration at half of the fitted maximal effect.

SMILES	ELG1 genotoxic	NPC1 prom act	ELG1 DNA repair	FLuc modulator	SMN2 splice up	Rab9 prom act
Cc1ccccc1Nc1nc(N)nc(COC(=O)c2ccccc2)n1	?	?	?	15µM*	?	2.2µM*
COc1ccc(-n2ccnc(NCCc3ccc(S(N)(=O)=O)cc3)c2=O)cc1Cl	.	.	.	-2%	.	.
Cc1ccc(O)c(NC(=O)c2cccc(S(=O)(=O)N3CCCCC3)c2)c1	-1%	0%	-20%	-9%	4.5µM*	-2%
O=C(Nc1nnc(-c2ccc(F)cc2)s1)Nc1ccccc1F	3%	22%	2%	-1%	.	27%
COc1cccc(/C=N/Nc2cc(N3CCOCC3)ncn2)c1O	?	-31%	12µM*	8.5µM*	.	-36%
COc1ccc(NC(=O)C2CCC2)cc1S(=O)(=O)Nc1cc(C)ccc1Br	-9%	.	23µM*	.	.	.
CCOC(=O)c1ccc(NC(=O)Oc2cc(C)c(Cl)cc2C(C)C)cc1	5%	2%	10%	-9%	.	4.5µM*
C=CCc1ccc(OCC(O)COCC)c(OC)c1 (stereo not given)	18µM*	?	?	19µM*	13µM*	?
Cc1ccc2c(=O)cc(C(=O)N(Cc3ccc(N(C)C)cc3)C3CCS(=O)(=O)C3)oc2c1 (stereo not given)	.	.	.	4%	8%	.
CSC(N)=NCCC[C@H](N)C(=O)O	.	5%[46.1 µM]	.	.	17%	-7%[46.1 µM]
O=C(c1ccco1)N1CCN(C(=O)c2ccc(COc3ccc4c(c3)CCC4)o2)CC1	-7%	19%	?	?	14%	?
CCOC(=O)C1CCCN(CC(=O)Nc2c(C(=O)OC)[nH]c3ccc(Br)cc23)C1 (stereo not given)	-20%	1%	16µM*	-5%	.	-16%
CC(=O)Oc1c(/C=C(\C#N)C(N)=O)[nH]c2ccccc12	-18%	7%	21µM*	?	5%	18%
COc1ccc(C2CC(=O)c3c([nH]c(C(=O)OCCOc4ccccc4)c3C)C2)cc1OC (stereo not given)	.	.	.	-4%	4%	.
[ClH+][Cu][ClH+].[Cu].[OH2+]c1ccc2ccccc2c1CN1CCCCC1.[OH2+]c1ccc2ccccc2c1CN1CCCCC1	.	.	.	.	-24%[9.22 µM]	.
Cc1ccc(CNC(=O)c2c(Nc3c(C)cccc3C)sc(C(=O)c3ccccc3)c2N)cc1	.	.	.	1%	.	.
Cc1ccc(C(=O)Nc2ccc(CC(=O)O)cc2)o1	0%	2%	16%	?	?	-1%
CCc1ccc(/C=C2/SC(=S)N(CCC(=O)NCCCN3CCOCC3)C2=O)cc1	13%	10%	15%	5.4µM*	.	-7%
Cc1ccccc1Nc1nn2c(=O)c3ccccc3nc2s1	?	2.5µM*	?	2.7µM*	16µM*	?
Cc1nc2c(c(C)nn2C(C)(C)C)c(C)c1CCC(=O)Nc1ccc(F)cc1	.	.	.	0%	-7%	.
CCc1c(C#N)sc(C(N)=O)c1CC	-7%	-1%	10µM*	0%	.	-2%
N#C/C(=C\C=C\c1ccccc1)C(=O)Nc1ccccc1	1%	12%	5%	-10%	15%	10%
CCCOc1ccccc1/C=C1\SC(N)=NC1=O	-15%	9%	?	4%	.	-3%
O=C(O)CCN(CC(=O)c1ccc(Cl)cc1)S(=O)(=O)c1ccc([N+](=O)[O-])cc1	-3%	-1%	7%	0%	.	12%
CCc1ccccc1N1CC(c2nc3ccccc3n2CCCCOc2ccccc2OC)CC1=O (stereo not given)	.	.	.	-17%	-73%	.
SMILES	ELG1 genotoxic	NPC1 prom act	ELG1 DNA repair	FLuc modulator	SMN2 splice up	Rab9 prom act
COCCNC(=O)c1nc2ccccc2s1	16%	0%	?	17µM*	14%	26%
c1ccc(Oc2ccc(-c3ccnc4nc(N5CCOCC5)nn34)cc2)cc1	-10%	-4%	18µM*	-1%	-14%	-7%
COc1ccccc1Nc1sc(C(=O)c2ccc(C)cc2C)c(N)c1S(=O)(=O)c1ccccc1	.	.	.	1%	.	.
CCOC(=O)C(=O)Nc1cccc(C(=O)OCC)c1	0%	-1%	0%	-9%	9%	-1%
COc1ccc(C(=O)Nc2cc3c4c(c2)C(C)C(=O)N4CCC3)cc1OC (stereo not given)	?	-4%	?	2%	.	2%
CC(C)(C)c1csc(NC(=O)c2ccc(Cl)s2)n1	4%	?	15%	6.7µM*	-17%	?
O=C(Nc1ccc2oc(=O)ccc2c1)c1ccc(-c2cccc([N+](=O)[O-])c2)o1	3%	0%	?	-3%	.	1%
Cc1nccc(-c2ccc3c(c2)OCO3)n1	7%	0%	-5%	-1%	7%	3%
CSc1cccc(NC(=S)N2CCC(c3ccccc3)C2)c1 (stereo not given)	13%	18%	?	15µM*	.	14%
COc1cc(/C=N/n2c(-c3ccccc3)n[nH]c2=S)cc(OC)c1OC	4%	2%	4.1µM*	3%	.	-3%
CN(C)C1(CNC(=O)COc2ccc(C(C)(C)C)cc2)CCCCC1	.	.	.	1%	.	.
CCOCCc1nn2c(=O)cc(COC(=O)C(CC)c3ccccc3)nc2s1 (stereo not given)	.	.	.	-4%	.	.
COc1cc(/C=C2\C(=N)N3N=C(S(C)(=O)=O)SC3=NC2=O)ccc1OS(=O)(=O)c1ccc(C)cc1	0%[9.26 µM]	-1%	?	?	.	-1%
COc1ccc(/C=C/C(=O)NC(=S)N2CCN(c3ccccn3)CC2)cc1OC	-4%	-4%	-29%	24µM*	.	-3%
OCc1nc2ccccc2n1CCCOc1ccc(Br)cc1	.	.	.	11µM*	-9%	.
Oc1ccc(C=Nc2cccc3ncccc23)c(O)c1	-7%	-2%	-2%	2%	24%	-8%
Fc1ccccc1-c1nc(-c2cnccc2C(F)(F)F)no1	-11%	1%	?	?	.	10%
COC(=O)c1cccc(NC(=O)/C=C/c2ccc3c(c2)OCO3)c1	-8%	2.8µM*	?	1.3µM*	-94%	2.5µM*
Cc1ccc(C(=O)Cc2nc3ccccc3[nH]2)cc1	3.5µM*	2µM*	?	6µM*	.	4.5µM*
COc1ccc(C(=O)Nn2c(SCC(=O)NCC3CCCO3)nc3ccccc3c2=O)cc1 (stereo not given)	?	0.5µM*	?	0.76µM*	-90%	0.4µM*
Oc1ccc(N=Nc2ccc(Br)cc2)c(O)c1	?	?	?	4.8µM*	.	?
COc1ccc(-c2csc(NC(=O)C3CC(=O)N(Cc4ccccc4)C3)n2)cc1OC (stereo not given)	-18%	1%	12µM*	9%	.	-11%
CC(c1ccccc1)n1c(N2CCNCC2)nc2c1c(=O)[nH]c(=O)n2C (stereo not given)	3%	-1%	0%	0%	.	1%
COC(=O)c1cc2c(C)c(C)c3ccccn3c-2c1C(=O)OC	-3%	-4%	?	?	0%	6%
